We go through 18 molecules from PubChem BioAssay (NCATS).

The source made the active and inactive calls. Calls come from the whole dose curve; as a rule, active = well fitted activation curve with a large enough effect; inconclusive = small, poorly fitted or top-dose-only effect; inactive = flat fitted curve, though single readings scatter.

This experiment in a line: Confirmation and Secondary Assay for Modulators of Hemoglobin Beta Chain Splicing at IVS2 654 locus (AID 910).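 Note: HeLa cells stably carrying EGFP split by mutant beta-globin IVS2-654 intron.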 The conditions noted are these: HeLa EGFP-654 splicing reporter, GFP fluorescence, 48 h; series mostly up to 46.1 µM. The source says:
NIH Chemical Genomics Center [NCGC] NIH Molecular Libraries Screening Centers Network [MLSCN] MLSCN Grant: 1 X01 MH080684-01 PI Name: Dr. Ryszard Kole NCGC Assay Overview: Modulation of Alternative Splicing as Therapy Abnormal splicing is associated with a number of diseases, including cancer and genetic diseases such as cystic fibrosis, muscular dystrophy and beta-thalassemia. Alteration of disease associated splicing patterns provides a promising target for treatment. […] Mutations in the second intron of the b-globin gene at positions 654 or 705 are clinically relevant and cause mis-splicing which results in an out of frame gene product. […] EGFP-654 HeLa Cells as screen system. HeLa cell lines were stably transfected with a construct in which the EGFP (enhanced green fluorescent protein) cDNA was interrupted by the second intron of the beta-globin gene (IVS2-654). The ISV2 intron contains mutations which cause mis-splicing of EGFP and premature termination of EGFP which results in a nonfluorescent protein product. […] Expression of the transgene was driven by the CMV promoter. We concluded that a low molecular weight compound, which restored correct splicing of intron 2 would also generate functional EGFP protein, resulting in a fluorescent signal. Thus, the HeLa cells that express the EGFP-654 construct can be used for high throughput screening of a chemical library.
NCGC Assay Protocol Summary: Confirmatory Screening. Freshly thawed HeLa EGFP-654 cells were seeded in 5 ul of optimem media (Invitrogen) containing 2 % fetal calf serum (Hyclone) and 1x penicillin/streptomycin (Invitrogen) at a concentration of 500 cells per well in 1536-well plates. Cells were incubated overnight at 37C in 5% CO2. The next day, cells were treated with DMSO, 500 nM antisense ISV2 654 PNA control oligo, or library compound and allowed to grow at 37C in 5% CO2 for 2 days. The PNA oligo blocked the mutation site in the intron and allowed proper (wild type) splicing to occur, resulting in full length EGFP expression and also allowed for optimization of the assay parameters. Plates were read in the Acumen Explorer (TTP Labtech) using 488 nm laser excitation and 500-520 nm emission PMT filter in a 1 x 8 uM capture mode. Fluorescnet objects ranging in size from 5 to 250 uM were measured and the total peak GFP intensity for each well was used for data analysis. Keywords: Thalassemia, beta-thalassemia, beta-globin, EGFP, ISV2 654, ISV2 705, SSO, PNA, antisense, splicing, MLSMR, MLSCN, NIH Roadmap, qHTS, NCGC
As for `CCCCCCCCC(=O)NCc1ccc(O)c(OC)c1`, the result was inactive.
Next, `Clc1ccc(CO/N=C(\Cn2ccnc2)c2ccc(Cl)cc2Cl)c(Cl)c1`: “inactive”; `CCCC(C)C1(CC)C(=O)N=C(S)NC1=O` (stereo not drawn): “inactive”.
`COC(=O)C1=CCCN(C)C1`: the molecule was classed as inactive.
Next, `N#Cc1nn(-c2c(Cl)cc(C(F)(F)F)cc2Cl)c(N)c1S(=O)C(F)(F)F` (stereo not drawn): “inactive”; `CN(C)C(=O)Oc1cc(OC(=O)N(C)C)cc(C(O)CNC(C)(C)C)c1` (stereo not drawn): “inactive”.
Next, `CCCCCCCCCCCCCCCC[n+]1ccccc1`: “inactive”; `COc1ccc(C(=O)N2CCCC2=O)cc1`: “inactive”.
For the molecule `CC[n+]1c(-c2ccccc2)c2cc(N)ccc2c2ccc(N)cc21`, the outcome was inactive.
Next, `Cc1ccc(N=CN(C)C=Nc2ccc(C)cc2C)c(C)c1`: “inactive”; `CC(C)[N+](C)(CCC(C(N)=O)(c1ccccc1)c1ccccc1)C(C)C`: “inactive”.
Next, `O=C(NC(=O)c1c(F)cccc1F)Nc1cc(Cl)c(OC(F)(F)C(F)C(F)(F)F)cc1Cl` (stereo not drawn): “inactive”.
Next, `CN(C)C(=S)SSC(=S)N(C)C`: “inactive”.
In the case of `c1ccc2nc(N3CCNCC3)ccc2c1`, the molecule was called inactive.
Next, `Clc1ccc(CSC(Cn2ccnc2)c2ccc(Cl)cc2Cl)cc1` (stereo not drawn): “inactive”.
Next, `NC(=O)CN1CCCC1=O`: “inactive”; `CCNc1nc(Cl)nc(NCC)n1`: “inactive”.
Next, `Clc1ccc(C(OCCN2CCCCC2)c2ccccc2)cc1` (stereo not drawn): “inactive”.
